In PubChem BioAssay AID1745857 (National Center for Advancing Translational Sciences (NCATS), 2022):
In all, about 120,000 compounds went through this assay and about 370 (0.31%) were called active. Not shown: some 4% with an inconclusive outcome. Calls follow the shape of the full dose curve. What follows is part of a selection rich in actives, with near analogues and random picks from the rest.

Test: Primary qHTS Assay for Foot and Mouth Disease Virus Antivirals against NCGC Sytravon and CBC Compound Libraries: Renilla Luciferase Signal; also: nearly all actives have a fitted effect of over 55% in size
Conditions: FMDV replicon cells; series mostly up to 57.5 µM; activity change, negative = inhibition: at the top concentration
% is scaled to controls: 0 for no effect and ±100 for the full control effect; potency is read from the fitted curve at half-maximal effect.

| SMILES | activity change, negative = inhibition | Potency |
| --- | --- | --- |
| c1ccc(N2CCN(c3nc(N4CCCCC4)nc4nccnc34)CC2)cc1 | -1.01% (inactive) | – |
| COc1cccc(CNC(=O)C2CCC(CNS(=O)(=O)c3cccs3)CC2)c1 (stereo not drawn) | 8.54% (inactive) | – |
| O=C(CSc1ccc2c(c1)OCCCO2)NC(c1ccccc1)c1cccs1 (stereo not drawn) | 20.5% (inactive) | – |
| CCCC(=O)Nc1nc2ccc(CCC(=O)NCc3cc(Br)ccc3OC)cc2s1 | 106% (inactive) | – |
| CCOCCCNc1oc(-c2ccc(S(=O)(=O)N(C)C)cc2)nc1C#N | 11.5% (inactive) | – |
| O=C(NCC1CC1)c1cc(-c2ccncc2)nc2ccccc12 | -3.62% (inactive) | – |
| CC(C)NC(=O)CN1CCCN(C(=O)c2cc3ccccc3n2C)CC1 | -3.01% (inactive) | – |
| CC1CC1C(=O)Nc1ccc2c(c1)CCC2 (stereo not drawn) | 9.89% (inactive) | – |
| Cc1sc2nc(CN3CCOCC3)nc(N(C)CC(=O)Nc3ccc(F)cc3)c2c1C | -4.28% (inactive) | – |
| O=C(COc1ccccc1)NCc1ccc2c(c1)CCN2C(=O)c1ccc(F)cc1 | 6.8% (inactive) | – |
| CCN(C(=O)Cn1c(CN2CCOCC2)nc2ccccc21)c1ccccc1 | -15% (inactive) | – |
| O=C1CCSc2c1cccc2C(=O)NCc1ccccc1Cl | 28.6% (inactive) | – |
| Cc1cnc(NC(=O)CNC(=O)c2ccoc2)s1 | 0.571% (inactive) | – |
| COc1ccc2cc(CNC(=O)c3nccnc3N)ccc2c1 | – | 22.4 µM (active) |
| Fc1cccc(-c2nc(COc3ccc4ccc(C(F)(F)F)nc4c3)co2)c1 | 12.5% (inactive) | – |
| CC(C)Oc1ccc(C(O)(CC[N+](C)(C)C)C2CCCCC2)cc1 (stereo not drawn) | -5.33% (inactive) | – |
| N#Cc1ccccc1COC(=O)c1ccccc1NCCO | 17.4% (inactive) | – |
| O=C(NCc1ccc2c(c1)CCN2C(=O)c1ccccc1)c1ccccc1 | -17.4% (inactive) | – |
| CCCCCCCCCOc1ccc(C(=O)c2ccccc2)cc1 | 19.7% (inactive) | – |
| CCCCS(=O)C1CCCCC1OC(=O)c1ccccc1 (stereo not drawn) | 34.2% (inactive) | – |
| CCCCCCCCc1ccc(-c2ccc(CC)cc2)nc1 | -6.84% [at 1.06 µM] (inactive) | – |
| CN(C)C(CNC(=O)Cc1n[nH]c(=O)c2ccccc12)Cc1ccccc1 (stereo not drawn) | -7.02% (inactive) | – |

| SMILES | activity change, negative = inhibition | Potency |
| --- | --- | --- |
| COc1ccc(Br)cc1COc1ccc(C#N)cc1 | 16.7% (inactive) | – |
| CC(CC(=O)Nc1ccc(O)cc1)(C(=O)O)c1ccccc1 (stereo not drawn) | 21.2% (inactive) | – |
| COC(=O)COc1ccc2c(C)c(CC(=O)OC)c(=O)oc2c1C | -19.7% (inactive) | – |
| CCOC(=O)c1ccccc1NC(=O)COC(=O)c1ccc2c(c1)NC(=O)C(C)S2 (stereo not drawn) | -6.77% (inactive) | – |
| COC(=O)CNC(=O)c1cc2occc2n1Cc1ccccc1 | -3.45% (inactive) | – |
| CCOc1cccc2c(C)nc(Nc3nc(CSc4ccc(C)cc4)cc(=O)[nH]3)nc12 | -3.54% (inactive) | – |
| O=C(Cc1ccc(F)cc1)Nc1c(NC2CCCCC2)c2ccccc2oc1=O | 37.2% (inactive) | – |
| O=C(NCc1cccnc1)C(=O)NCC(c1cccnc1)N1CCN(c2ccccc2)CC1 (stereo not drawn) | -12.2% (inactive) | – |
| COc1ccc(/C=C/c2ccc3cccc(O)c3n2)cc1OC | 22.5% (inactive) | – |
| CN(C(N)=NC(=O)/C=C/c1ccccc1)C(C#Cc1ccccc1)Cc1ccccc1 (stereo not drawn) | 38% (inactive) | – |
| COc1ccc(CSc2nnc(C3CC3)n2C2CC2)cc1F | 0.293% (inactive) | – |
| COc1ccc(Nc2nc3ccccc3nc2NS(=O)(=O)c2ccc(OC)cc2)cc1 | 284% (inactive) | – |
| C#CCN([C@H](C(=O)OC)C(C)CC)S(=O)(=O)c1ccccc1Br (stereo partly drawn) | 53.7% (inactive) | – |
| COC(=O)c1[nH]c2ccc(F)cc2c1NC(=O)CCN1CCC(C)CC1 | -9.84% (inactive) | – |
| COCCNC(=O)COc1cc(O)c2c(=O)cc(-c3ccccc3)oc2c1 | -3.95% (inactive) | – |
| COc1ccc(S(=O)(=O)N2CCC(C(=O)NCc3cccnc3)CC2)cc1 | 13% (inactive) | – |
| O=C(CNS(=O)(=O)c1cccs1)N1CCN(c2ccccc2Cl)CC1 | 4.67% (inactive) | – |
| O=C(COc1ncnc2ccccc12)Nc1ccccc1Cl | 5.08% (inactive) | – |
| Cc1cccc(NC(=O)CN2CCCN(c3ncc(C(F)(F)F)cc3Cl)CC2)c1 | -9.07% (inactive) | – |
| O=C(O)c1ccc(CNCc2ccco2)cc1 | 5.71% (inactive) | – |
| CCc1cccc(NC(=O)c2ccc3c(c2)NC(=O)CS3)c1 | -4.7% (inactive) | – |
| Cc1ccc(-c2csc3c2NC(=O)CC3c2ccc(C)cc2)cc1 (stereo not drawn) | -2.07% (inactive) | – |

| SMILES | activity change, negative = inhibition | Potency |
| --- | --- | --- |
| CCC(C)NC(=O)CSc1ncc(-c2cccc(Br)c2)o1 (stereo not drawn) | -19.2% (inactive) | – |
| COc1ccccc1NC(=O)C(=O)NCC(c1cccnc1)N1CCN(c2ccccc2F)CC1 (stereo not drawn) | -20.7% (inactive) | – |
| CCn1c(C)cc(C(=O)Cn2nc(C)c(C)c(C#N)c2=O)c1C | -1.09% (inactive) | – |
| Cc1ccc(-c2noc(Cn3cnc(C#N)n3)n2)cc1F | -14.4% (inactive) | – |
| Cc1noc(C)c1S(=O)(=O)N(C)CC(=O)Nc1ccc(C(C)(C)C)cc1 | -15.4% (inactive) | – |
| COC(=O)c1ccc(C(=O)NCc2ccccc2C)cc1 | 74% (inactive) | – |
| CC(C)Sc1c(C(C)C)cnc2c1c(=O)n(C)c(=O)n2C | 13.9% (inactive) | – |
| CCOc1ccccc1NC(=O)N1CCC2(CC1)c1cccn1-c1ccc(C)cc1N2CC | -9.05% (inactive) | – |
| Cc1cc2nc(/N=C(\N)NC(=O)Cc3ccccc3)nc(C)c2cc1C | -1.81% (inactive) | – |
| COc1ccc(Nc2nc(-c3ccc(NC(C)=O)cc3)cs2)cc1 | 21.3% (inactive) | – |
| Cc1ccc(CC(=O)N(C)CC(=O)N(CC(C)C)c2c(N)n(CC(C)C)c(=O)[nH]c2=O)cc1C | -10.9% (inactive) | – |
| CC(C)COc1ccc(/C=C(\C#N)C(=O)Nc2ccccc2C(=O)O)cc1 | 112% (inactive) | – |
| COC(=O)c1ccc(Cl)cc1NC(=O)Cn1c(=O)n(Cc2ccc(F)cc2)c(=O)c2ccccc21 | -6.04% (inactive) | – |
| CC(/C=N/NC(=O)c1ccc(C)cc1)=C\c1ccccc1 | 46.3% (inactive) | – |
| O=C1c2ccccc2NC(c2cnc3ccccc3n2)N1c1ccc(F)cc1 (stereo not drawn) | 2.44% (inactive) | – |
| Oc1c(Cl)cc(Cl)c(Cl)c1Cc1c(O)c(Cl)cc(Cl)c1Cl | – | 10 µM (active) |
| COc1ccccc1N1CCN(C(CNC(=O)C(=O)NCc2ccc(C)cc2)c2cccnc2)CC1 (stereo not drawn) | – | 7.08 µM (active) |
| Cn1c(=O)c2nc(SCC(=O)NCc3ccc(Cl)cc3)n(C)c2n(C)c1=O | -0.19% (inactive) | – |
| O=C(Cc1cnc(-c2ccccc2F)s1)Nc1nccs1 | -1.54% (inactive) | – |
| COC1CC(OC2CCC3(C=O)[C@H]4CCC5(C)C(C6=CC(=O)OC6)CCC5(O)[C@@H]4CCC3(O)C2)OC(C)C1O (stereo partly drawn) | – | 0.398 µM (active) |
| CCN(CC)CCCNC(=O)C(=O)Nc1cccc2[nH]ccc12 | -2.93% (inactive) | – |
| O=C(CC1(O)C(=O)N(CN2CCOCC2)c2ccccc21)c1ccc2ccccc2c1 (stereo not drawn) | 69.4% (inactive) | – |

| SMILES | activity change, negative = inhibition | Potency |
| --- | --- | --- |
| CCOC(=O)c1ccc(Oc2coc3cc(OC)ccc3c2=O)cc1 | 2.18% (inactive) | – |
| O=C(Cc1c[nH]c2ccccc12)N1CCN(C(=O)c2ccccc2)CC1 | -4.71% (inactive) | – |
| O=C(OCc1cccnc1)c1nn(Cc2ccccc2)c(=O)c2ccccc12 | 74.7% (inactive) | – |
| Cc1ccc(C)c(NC(NC(=O)c2cccc(Cl)c2)C(Cl)(Cl)Cl)c1 (stereo not drawn) | 14.8% (inactive) | – |
| C=C(C)CN1CCN(c2oc(C3CC3)nc2C#N)CC1 | 0.962% (inactive) | – |
| Cc1ccc(NC(=O)Cn2cc(/C=C3\NC(=O)NC3=O)c3ccccc32)cc1 | -7.74% (inactive) | – |
| CCOC(=O)CN1C(C(=O)c2ccccc2)=C(OC(=O)CC)c2ccccc2S1(=O)=O | 1.36% (inactive) | – |
| Cn1c(=O)c2c(ncn2CC(=O)NCCc2cccc(F)c2)n(C)c1=O | -3.59% (inactive) | – |
| CC(NCc1cccs1)C12CC3CC(CC(C3)C1)C2 (stereo not drawn) | 1.23% (inactive) | – |
| O=C(NCCc1ccc(F)cc1)c1[nH]c2ccccc2c1Cl | 8.36% (inactive) | – |
| CC1CCN(S(=O)(=O)c2ccc3oc(=O)ccc3c2)CC1 | 24.2% (inactive) | – |
| COC(=O)C(N)Cc1ccc2ccccc2c1 (stereo not drawn) | -8.69% [at 1.06 µM] (inactive) | – |
| CCCCn1c(=O)[nH]c(=O)c2c1nc(CSc1n[nH]c(C)n1)n2CC | 17% (inactive) | – |
| CCc1nnsc1C(=O)NC(C)c1cccc(OC(C)C)c1 (stereo not drawn) | 0.925% (inactive) | – |
| Nc1nccnc1C(=O)NCc1ccnc(Oc2ccccc2)c1 | – | 31.6 µM (active) |
| COCCn1c(SCc2cc(C)ccc2OC)nnc1-c1ccccc1 | 51.2% (inactive) | – |
| Cc1cccc(NC(=O)c2cccc3ncccc23)c1 | -4.62% (inactive) | – |
| CS(=O)(=O)N(CC(=O)N1CCc2ccccc2C1)c1cc(C(F)(F)F)ccc1Cl | 254% (inactive) | – |
| CCCCn1c(=O)[nH]c(=O)c2c1nc(CSc1nnc(-c3ccco3)n1C)n2CC | 4.85% (inactive) | – |
| CC1(C)CC(=O)C2=C(C1)N(Cc1ccccc1)C(CCC1CCCCC1)=NC2(C(F)(F)F)C(F)(F)F | 4.12% (inactive) | – |
| O=C(CCc1ncc(-c2ccc(F)cc2)o1)NCC(c1ccccc1)N1CCCC1 (stereo not drawn) | -17.8% (inactive) | – |
| Cc1cc(C)cc(Nc2nc(NCc3ccco3)nc3c2cnn3-c2ccccc2)c1 | 12.2% (inactive) | – |

| SMILES | activity change, negative = inhibition | Potency |
| --- | --- | --- |
| CCOC(=O)c1cnc(Nc2ccccc2)c2ccccc12 | 5.33% (inactive) | – |
| COc1ccc(C)cc1NC(=O)c1ccc2c(c1)NC(=O)CS2 | -2.97% (inactive) | – |
| Cc1cccc(OCCn2cc(S(=O)(=O)N3CCCC3)ccc2=O)c1 | 12.5% (inactive) | – |
| CCC(C)NC(=O)COc1ccc2c(C)cc(=O)oc2c1 (stereo not drawn) | -9.07% (inactive) | – |
| COc1ccc(NC(=O)c2cccc(-n3cccc3)c2)c(OC)c1 | 21.8% (inactive) | – |
| CN(C)S(=O)(=O)c1cccc(C(=O)Nc2cccc(Oc3ccccc3)c2)c1 | 14.5% (inactive) | – |
| COc1ccc(C2CC(=O)Nc3c2c(=O)nc2c(C)cccn32)cc1OC (stereo not drawn) | 129% (inactive) | – |
| CCOc1ccccc1OCC(=O)Nc1cccc2ncccc12 | – | 8.91 µM (active) |
| CN1CC[C@H](c2c(O)cc(O)c3c(=O)cc(-c4ccccc4Cl)oc23)[C@H](O)C1 | – | 1 µM (active) |
| Cc1ccc(NCc2cc3ccc(C)cc3[nH]c2=O)c(C)c1 | 59.9% (inactive) | – |
| Cc1c(C)[n+](=O)c2cc(F)c(F)cc2n1[O-] | 21.4% (inactive) | – |
| Fc1cc(CSc2nncn2C2CC2)c2ncccc2c1 | 34.1% (inactive) | – |
| Cc1ccc(C(=O)O)cc1S(N)(=O)=O | 2% (inactive) | – |
| COc1ccc(CNC(=O)NCc2noc3ccc(C)cc23)cc1 | 0% (inactive) | – |
| O=C(CN1CCCC(C(F)(F)F)C1)Nc1cccc2ncccc12 (stereo not drawn) | -0.05% (inactive) | – |
| Cc1ccc(CC(=O)NCc2ccc(COC(C)C)cc2)cc1 | 8.49% (inactive) | – |
| Brc1ccc(/C=N/Nc2nc3ccccc3c3ccccc23)cc1 | 11.2% (inactive) | – |
| Cc1c(-c2ccccc2)oc2c(C(=O)OCC(=O)C(C)(C)C)cccc2c1=O | 24.8% (inactive) | – |
| COc1ccc(OC)c(C(O)c2nc3ccccc3n2C)c1 (stereo not drawn) | 77.3% (inactive) | – |
| N#Cc1cn(C2CC2)c(=O)n(Cc2coc(-c3cccc(Cl)c3)n2)c1=O | -10.6% (inactive) | – |
